Screens as filed in PubChem BioAssay.
KDM4E inh: JMJD2E (human) inhibition; B2RXH2; JMJD2E catalytic domain, FDH-coupled NADH fluorescence (FDH is formaldehyde dehydrogenase); Potency, µM (highest dose often 57.1 µM), inactives show at the top dose activity change, negative = inhibition, most hits filed as inhibitors; hit rate 1.6% among 230,000; AID 2147;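 note: 0% = wells with enzyme and -100% = buffer wells without enzyme; nearly all actives have a fitted effect of over 50% in size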
Target sequence (B2RXH2 1-337 limits assumed): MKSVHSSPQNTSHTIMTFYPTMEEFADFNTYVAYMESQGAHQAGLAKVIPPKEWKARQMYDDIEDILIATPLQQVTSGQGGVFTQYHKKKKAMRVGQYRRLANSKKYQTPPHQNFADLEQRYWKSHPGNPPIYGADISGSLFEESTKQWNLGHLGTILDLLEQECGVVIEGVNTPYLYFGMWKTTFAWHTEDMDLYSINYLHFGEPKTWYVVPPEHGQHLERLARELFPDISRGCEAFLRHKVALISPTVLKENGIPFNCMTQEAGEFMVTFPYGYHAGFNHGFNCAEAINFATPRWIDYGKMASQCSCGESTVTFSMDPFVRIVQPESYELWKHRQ
LMNA splice mod: modulators of lamin A splicing | HeLa LMNA splicing GFP/RFP minigene ratio, 48 h | Potency, µM (titrated, usually from 46.1 µM), inactives show at the highest dose ratio change, negative = inhibition, hits mostly inhibitors | hit rate 0.01% among 200,000 | AID 1487; active = well fitted inhibition curve with a large enough effect in the signal ratio, with a control signal flat, not every such curve was filed as active; inconclusive = small, poorly fitted or top-dose-only effect, or effect the other way, or a change in a side signal; the % refers to the signal ratio; note: % is set by controls: 0 for no effect and ±100 for the full control effect
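S3 HeLa stable clones carrying a lamin A-EGFP splicing minigene plus DsRed2 were seeded at 600 cells/well in Opti-MEM with 2% FBS, pin-dosed and incubated 48 h at 37°C. Acumen cytometry (488 nm) gave the GFP/RFP total-intensity ratio.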
ALDH1A1 block: inhibitors of human aldehyde dehydrogenase 1A1 | AID 1030 | hit rate 7.3% among 220,000 | Potency, µM (doses to about 75.3 µM), without a hit: at the highest dose activity, negative = inhibition, actives largely listed as inhibitors | Purified ALDH1A1, NADH fluorescence, propionaldehyde substrate;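 note: plate controls were no enzyme wells and a reference inhibitor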
HPGD block: HPGD (human) dehydrogenase inhibition. purified HPGD, NADH fluorescence kinetic, PGE2 substrate. Potency, µM, without a hit: at the highest dose activity change, negative = inhibition, usual class: inhibitors. hit rate 4.3% among 150,000; note: % is set by controls: 0 for no effect and ±100 for the full control effect
Target sequence (P15428 whole entry, looked up): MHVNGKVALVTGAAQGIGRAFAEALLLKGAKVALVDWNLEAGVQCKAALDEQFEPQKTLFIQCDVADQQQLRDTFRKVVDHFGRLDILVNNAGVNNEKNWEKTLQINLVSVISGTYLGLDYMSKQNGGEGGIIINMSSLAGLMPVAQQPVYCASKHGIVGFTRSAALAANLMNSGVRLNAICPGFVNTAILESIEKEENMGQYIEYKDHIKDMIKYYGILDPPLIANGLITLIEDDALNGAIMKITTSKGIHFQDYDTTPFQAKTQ
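20 nM HPGD preincubated 15 min at room temperature with compound in 50 mM Tris-HCl pH 8, 0.01% Tween 20. Started with 1 mM NAD+ and 30 uM prostaglandin E2; NADH fluorescence (360/450 nm) read 5 times over 30-s intervals, last minus first.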
HTT aggregate: mutant huntingtin aggregation inhibition; PC12 HttQ103-GFP aggregates, Acumen cytometry, 40 h; hit rate 1.1% among 220,000; Potency, µM (series often up to 46.1 µM), inactives show at the highest dose activity change, negative = inhibition, hits mostly inhibitors; active = well fitted curve in the direction sought with a large enough effect; inconclusive = small, poorly fitted or top-dose-only effect, or another doubt; inactive = no such curve, though single readings can be large; an effect the other way counts as inactive or inconclusive; note: % is set by controls: 0 for no effect and ±100 for the full control effect; nearly all actives have a fitted effect of over 60% in size
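Compounds (qHTS titration) were added to PC12 cells expressing an ecdysone-driven HTT exon 1 Q103–GFP fusion after induction with 100 nM tebufenozide. Aggregate formation was measured as GFP objects in cell lysates.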
HTT cytoprotect: cytoprotection in Huntington HTT-Q103 PC12 cell model; hit rate 0.14% among 230,000; PC12 HTT-Q103 induced, cytoprotection, ATP luminescence, 40 h; Potency, µM (titrated, usually from 56.4 µM), for inactives: cytoprotection (ATP increase), actives largely listed as activators; active = well fitted curve in the direction sought with a large enough effect; inconclusive = small, poorly fitted or top-dose-only effect, or another doubt; inactive = no such curve, though single readings can be large; an effect the other way counts as inactive or inconclusive; note: % of control where 0% means no effect; nearly all actives have a fitted effect of over 45% in size
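Cells were plated at 1500 per well in phenol red-free DMEM with 5% equine and 5% calf serum. Tebufenozide (100 nM final) and compounds were added, then ATPlite reagent, and luminescence was read.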
The depositor's hits bear a star; [ ] = dose if it differs, or a comment. Only some compounds are listed: those with a hit (about 9.2% of all), similar ones and a draw of the others. Unless noted, calls come from the whole dose curve; as a rule, active = well fitted inhibition curve with a large enough effect (not every such curve was filed as active); inconclusive = small, poorly fitted or top-dose-only effect, or another doubt; inactive = no such curve, though single readings can be large or run the other way. Potency is the fitted concentration of half-maximal effect.

How did Cc1cc(=O)c2c(O)c3c(O)cc(=O)c4c3c3c(cc(O)c1c23)C(C)(C)C=4O do in these assays?
KDM4E inh: -4%; ALDH1A1 block: 1%; HPGD block: -12%; HTT aggregate: 3.2µM*; HTT cytoprotect: -253%

What do the screens show for `CCCn1c(SCC(=O)N2c3ccccc3CCc3ccccc32)nc2c1c(=O)n(C)c(=O)n2C`?
KDM4E inh: -4%; LMNA splice mod: -8%; ALDH1A1 block: 11µM*; HPGD block: -13%; HTT aggregate: 14%; HTT cytoprotect: -11%

How did NNC(=O)c1nnn(-c2nonc2N)c1CN1CCc2ccccc2C1 do in these assays?
KDM4E inh: 26%; LMNA splice mod: -14%[46 µM]; ALDH1A1 block: 4µM*; HTT aggregate: 9%; HTT cytoprotect: -4%

What do the screens show for `CCN(CCCCOC(=O)c1ccc(OC)c(OC)c1)[C@@H](C)Cc1ccc(OC)cc1`?
KDM4E inh: 0%[25.5 µM]; LMNA splice mod: inconclusive; ALDH1A1 block: 8%[20.9 µM]; HPGD block: -6%; HTT aggregate: 9%[20.6 µM]; HTT cytoprotect: -61%[17.1 µM]

Results for Clc1ccc(SCc2nc3ccccc3[nH]2)cc1 ?
KDM4E inh: 5%; LMNA splice mod: 16%; ALDH1A1 block: -7%; HPGD block: -25%; HTT aggregate: 9%; HTT cytoprotect: 14%

What do the screens show for `FC(F)(F)c1cccc(NC(=S)NCc2ccccc2)c1`?
KDM4E inh: 0%; LMNA splice mod: 12%; ALDH1A1 block: 7%; HPGD block: 28µM*; HTT aggregate: -32%; HTT cytoprotect: -61%

How did Cc1ccc(Nc2c(-c3ccccn3)nc3cc(C)ccn23)cc1 do in these assays?
KDM4E inh: 0%; ALDH1A1 block: -5%; HTT aggregate: 7.9µM*; HTT cytoprotect: -116%

What do the screens show for `N/C(=N\OC(=O)/C=C/c1ccccc1Cl)c1ccncc1`?
KDM4E inh: 5%; ALDH1A1 block: 10µM*; HTT aggregate: 14%; HTT cytoprotect: inconclusive

Results for COc1ccc(CCNC(=S)NC(=O)c2ccccc2)cc1C ?
KDM4E inh: -1%; HTT aggregate: 3%[9.22 µM]; HTT cytoprotect: 19%[10 µM]

Results for Cc1nc2nc[nH]c2cc1Br ?
KDM4E inh: -5%; LMNA splice mod: 6%; ALDH1A1 block: -20%; HPGD block: -18%; HTT aggregate: -6%; HTT cytoprotect: -7%

What do the screens show for `CCOC(=O)c1c(C)nc2ccc(C)cn12`?
KDM4E inh: -4%; LMNA splice mod: 12%; ALDH1A1 block: 1%; HPGD block: -6%; HTT aggregate: 3%; HTT cytoprotect: 1%

What do the screens show for `CCCCC[C@H](O)/C=C/[C@H]1OC(=O)C[C@H](O)[C@@H]1C/C=C\CCCC(=O)O`?
KDM4E inh: 1%; ALDH1A1 block: inconclusive; HPGD block: -7%; HTT cytoprotect: 10%

What do the screens show for `C=CCOC(=O)N[C@H](c1ccco1)C(C(C)=O)C(C)=O`?
KDM4E inh: -2%; ALDH1A1 block: -12%; HPGD block: -7%; HTT cytoprotect: -25%

Results for CCN1C(=O)C(C(=O)c2ccccc2)SC1=S (stereo not drawn) ?
KDM4E inh: -11%; LMNA splice mod: -19%[46 µM]; ALDH1A1 block: 7.5µM*; HTT aggregate: -9%; HTT cytoprotect: -32%

Results for O=C1/C(=C/c2ccncc2)SC(=S)N1Nc1ccccc1 ?
KDM4E inh: inconclusive; HTT aggregate: 1%[9.22 µM]; HTT cytoprotect: -14%[10 µM]

What do the screens show for `CCCCCn1cnc2sc(CC)cc2c1=O`?
KDM4E inh: -1%; LMNA splice mod: inconclusive; ALDH1A1 block: -2%; HPGD block: -27%; HTT aggregate: -11%; HTT cytoprotect: -39%[10 µM]

How did CCOC(=O)CSC1=C(C#N)C(c2ccc(OC)cc2)C2=C(CC(C)(C)CC2=O)N1 (stereo not drawn) do in these assays?
KDM4E inh: 6%; LMNA splice mod: inconclusive; ALDH1A1 block: inconclusive; HPGD block: inconclusive; HTT aggregate: 19%; HTT cytoprotect: 12%

What do the screens show for `Nc1[nH]c(N=NC(=O)c2ccccc2O)c2ccccc12`?
KDM4E inh: 25µM*; LMNA splice mod: inconclusive; ALDH1A1 block: 4%; HPGD block: -19%; HTT aggregate: -28%

How did O=C(CSc1ccc(-c2ccco2)nn1)NC1CCCC1 do in these assays?
KDM4E inh: inconclusive; ALDH1A1 block: 35µM*; HTT aggregate: -13%; HTT cytoprotect: -35%

How did CCOc1ccc(C(=O)N/N=C/c2cc(Cl)ccc2[N+](=O)[O-])cc1 do in these assays?
KDM4E inh: -2%; LMNA splice mod: 8%; ALDH1A1 block: -10%; HPGD block: 22µM*; HTT aggregate: 16%; HTT cytoprotect: -3%[10 µM]

Results for Cc1ccc(C(=O)Nc2ccccc2N2CCCCC2)cc1[N+](=O)[O-] ?
KDM4E inh: 0%; ALDH1A1 block: -5%; HTT aggregate: -15%

How did CCOc1ccc(S(=O)(=O)NCCC(=O)OCC(=O)Nc2cc(C)on2)cc1 do in these assays?
KDM4E inh: -9%; HTT aggregate: -34%[9.22 µM]; HTT cytoprotect: 26%[10 µM]

Results for COCCNC(=O)/C(C#N)=C/c1ccc(O)c([N+](=O)[O-])c1 ?
KDM4E inh: -21%; ALDH1A1 block: inconclusive; HTT aggregate: inconclusive; HTT cytoprotect: -148%

Results for COc1ccc(OCC(=O)Nc2ccc(N3CCOCC3)cc2)cc1 ?
KDM4E inh: 0%; LMNA splice mod: -2%; ALDH1A1 block: -6%; HPGD block: -8%; HTT aggregate: 8%; HTT cytoprotect: -6%

How did CCOC(=O)CSc1nnc(SCCN2C(=O)c3ccccc3C2=O)s1 do in these assays?
KDM4E inh: 4%; LMNA splice mod: 10%; ALDH1A1 block: 28µM*; HPGD block: -9%; HTT aggregate: 3%; HTT cytoprotect: -12%

Results for Cc1cccc(NC(=O)/C=C/c2cccs2)n1 ?
KDM4E inh: 2%; LMNA splice mod: -10%; ALDH1A1 block: inconclusive; HPGD block: 28µM*; HTT aggregate: -29%; HTT cytoprotect: -18%

How did O=C(CSc1nnc(-c2ccc(S(=O)(=O)N3CCOCC3)cc2)o1)c1ccccc1F do in these assays?
KDM4E inh: 7%; LMNA splice mod: 2%; ALDH1A1 block: inconclusive; HPGD block: -11%; HTT aggregate: -11%; HTT cytoprotect: -1%

Results for CSc1ccc(/C=C/C(=O)c2ccc(O)cc2)cc1 ?
KDM4E inh: 0%; LMNA splice mod: inconclusive; ALDH1A1 block: 18µM*; HPGD block: -28%; HTT aggregate: -9%; HTT cytoprotect: -39%[10 µM]

Results for COc1ccccc1NC(=O)C1=C(C)Nc2nc(CCCO)nn2C1c1ccc2c(c1)OCO2 (stereo not drawn) ?
KDM4E inh: -1%; LMNA splice mod: 2%; ALDH1A1 block: 14µM*; HPGD block: inconclusive; HTT aggregate: 19%; HTT cytoprotect: -10%

How did CCc1c2c(nc3ccc(OC)cc13)COC2 do in these assays?
KDM4E inh: inconclusive; ALDH1A1 block: inconclusive; HPGD block: inconclusive; HTT cytoprotect: -56%
